PubChem BioAssay (EPA / NIEHS)
Inconclusive results are not listed. Activity calls are given as the source filed them. How the source made its calls, unless noted: active means hit-call score of the fitted dose curve at least 0.9, where 1 is the maximum; inactive means score below 0.9.

Assays:
[1] = read-out: E-selectin (Homo sapiens) (UniProt P16581); test: BSK_3C_Eselectin: BioMAP Diversity Plus: 3C Assay for Eselectin Biomarker Activity (AID 2283015); settings: primary human endothelial cells (HUVEC); actives raise or lower the signal;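 on outcome: cell surface E-selectin protein quantified by ELISA 24 h after dosing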
Procedure, shortened: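 HUVEC, 3C stimulation; compound exposure 24 h; E-selectin by ELISA; gain- or loss-of-signal fitted bidirectionally vs DMSO baseline.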

[2] = read-out: Monocyte Chemoattractant Protein-1 (MCP1), CCL2 (gene 6347); test: BSK_3C_MCP1: BioMAP Diversity Plus: 3C Assay for Monocyte Chemoattractant Protein-1 (MCP1) Biomarker Activity (AID 2283017); settings: primary human endothelial cells (HUVEC); actives raise or lower the signal
Procedure, shortened: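 HUVEC, 3C system; 24 h chemical exposure; MCP-1 by ELISA; bidirectional curve fit vs DMSO baseline.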

[3] = read-out: Monocyte Chemoattractant Protein-1 (MCP1), CCL2 (gene 6347); test: BSK_4H_MCP1: BioMAP Diversity Plus: 4H Assay for Monocyte Chemoattractant Protein-1 (MCP1) Biomarker Activity (AID 2283018); settings: primary human endothelial cells (HUVEC); actives raise or lower the signal
Procedure, shortened: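 ELISA of MCP-1 (CCL2) 24 h after chemical dosing of HUVEC in the BioMAP 4H system. Gain or loss versus DMSO fitted; parallel SRB staining (560 nm) tracked overt cytotoxicity.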

[4] = read-out: Human Leukocyte Antigen - DR isotype (HLADR), HLA-DRA (gene 3122); test: BSK_3C_HLADR: BioMAP Diversity Plus: 3C Assay for Human Leukocyte Antigen - DR isotype (HLADR) Biomarker Activity (AID 2283019); settings: primary human endothelial cells (HUVEC); actives raise or lower the signal
Procedure, shortened: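 HUVEC, 3C stimulation, 24 h post-dose; HLA-DR by ELISA; bidirectional curve fit vs DMSO baseline; gain or loss of signal scored.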

[5] = read-out: Interleukin-8 (IL8), CXCL8 (gene 3576); test: BSK_3C_IL8: BioMAP Diversity Plus: 3C Assay for Interleukin-8 (IL8) Biomarker Activity (AID 2283020); settings: primary human endothelial cells (HUVEC); actives raise or lower the signal
Procedure, shortened: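 IL-8 was measured by ELISA in HUVEC cultures 24 h after chemical dosing, with gain or loss of signal fitted relative to DMSO. Parallel SRB total-protein staining tracked overt cytotoxicity.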

[6] = read-out: Monokine induced gamma interferon (MIG), CXCL9 (gene 4283); test: BSK_3C_MIG: BioMAP Diversity Plus: 3C Assay for Monokine induced gamma interferon (MIG) Biomarker Activity (AID 2283021); settings: primary human endothelial cells (HUVEC); actives raise or lower the signal;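 on AC50: MIG protein level measured by immunoassay in the treated endothelial cultures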
Procedure, shortened: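 ELISA measurement of MIG in human umbilical vein endothelial cells 24 h after treatment. Cytotoxicity tracked by SRB staining in parallel cultures; gain or loss of signal fitted relative to DMSO.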

[7] = molecular target: human Vitamin D Receptor (VDR), VDR (gene 7421) (UniProt P11473); test: ATG_VDR_TRANS: Attagene TRANS-FACTORIAL HepG2 Assay for human Vitamin D Receptor (VDR) (AID 2283022; active means hit-call score of the fitted dose curve at least 0.9, where 1 is the maximum)
Procedure, shortened: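 RT-PCR/capillary electrophoresis read-out of reporter mRNA induction in transiently transfected HepG2; 24 h dosing; chimeric NR-Gal4 (TRANS format); gain-of-signal fit against DMSO baseline.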

[8] = BSK_3C_SRB: Viability Assessment in the BioMAP Diversity Plus: 3C Assay (AID 2283023); settings: primary human endothelial cells (HUVEC);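 further: fitted both ways against DMSO so a hit may be signal rise or drop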
Procedure, shortened: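 HUVEC, 24 h post-dose; 10% TCA fix, 0.1% SRB stain, A560 nm. Bidirectional curve fit vs DMSO negative control.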

[9] = read-out: Matrix Metallopeptidase 1 (MMP1), MMP1 (gene 4312); test: BSK_BE3C_MMP1: BioMAP Diversity Plus: BE3C Assay for Matrix Metallopeptidase 1 (MMP1) Biomarker Activity (AID 2283024); settings: primary human bronchial epithelial cells; actives raise or lower the signal
Procedure, shortened: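 ELISA measurement of MMP-1 after 24 h compound exposure of primary human bronchial epithelial cells. Changes in either direction fitted relative to DMSO; parallel SRB staining checked overt cytotoxicity.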

[10] = BSK_3C_Vis: BioMAP Diversity Plus: 3C Assay for Morphology Visualization (AID 2283025); settings: primary human endothelial cells (HUVEC);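 further: fitted both ways so gain or loss versus DMSO counts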;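 on AC50: light microscopy image of cell morphology used as background control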
Procedure, shortened: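 Light-microscopy visualization of HUVEC cultures at 24 h post-treatment, with DMSO as baseline for bidirectional fitting.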

[11] = read-out: Pselectin, SELP (gene 6403); test: BSK_4H_Pselectin: BioMAP Diversity Plus: 4H Assay for Pselectin Biomarker Activity (AID 2283026); settings: primary human endothelial cells (HUVEC); actives raise or lower the signal
Procedure, shortened: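 ELISA of surface P-selectin on HUVEC, 24 h after dosing, with parallel SRB staining (0.1% after 10% TCA fixation, 560 nm) for overt cytotoxicity. Activity fitted in both directions relative to DMSO.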

[12] = BSK_4H_SRB: Viability Assessment in the BioMAP Diversity Plus: 4H Assay (AID 2283027); settings: primary human endothelial cells (HUVEC);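 further: cells exposed to compound for 24 h before staining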;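 on AC50: curves fitted both ways versus DMSO so AC50 may be loss or gain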
Procedure, shortened: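 Cytotoxicity read-out in primary human endothelial cells: after 24 h compound exposure, cells were TCA-fixed (10%), stained with 0.1% SRB and absorbance taken at 560 nm. Values fitted in both directions relative to DMSO.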

[13] = BSK_BE3C_SRB: Viability Assessment in the BioMAP Diversity Plus: BE3C Assay (AID 2283028); settings: primary human bronchial epithelial cells;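 on AC50: fitted both ways so AC50 may mark signal gain or loss versus DMSO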
Procedure, shortened: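 Primary human bronchial epithelium; chemical dosing, 24 h; 10% TCA fix, 0.1% SRB stain, A560; bidirectional fit vs DMSO baseline.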

[14] = read-out: Urokinase-type plasminogen activator receptor (uPAR), PLAUR (gene 5329); test: BSK_4H_uPAR: BioMAP Diversity Plus: 4H Assay for Urokinase-type plasminogen activator receptor (uPAR) Biomarker Activity (AID 2283030); settings: primary human endothelial cells (HUVEC); actives raise or lower the signal
Procedure, shortened: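 HUVEC, 24 h post-dose; uPAR by ELISA; bidirectional fit vs DMSO baseline.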

[15] = read-out: Vascular endothelial growth factor receptor 2 (Homo sapiens) (UniProt P35968); test: BSK_4H_VEGFRII: BioMAP Diversity Plus: 4H Assay for Vascular endothelial growth factor receptor 2 (VEGFR2) Biomarker Activity (AID 2283031); settings: primary human endothelial cells (HUVEC); actives raise or lower the signal;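 on AC50: cell-surface VEGFR2 protein level quantified by ELISA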
Procedure, shortened: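 HUVEC (human primary), 4H system; 24 h post-dose; VEGFRII by ELISA; bidirectional curve fit vs DMSO baseline; gain or loss of signal scored.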

[16] = read-out: Human Leukocyte Antigen - DR isotype (HLADR), HLA-DRA (gene 3122); test: BSK_BE3C_HLADR: BioMAP Diversity Plus: BE3C Assay for Human Leukocyte Antigen - DR isotype (HLADR) Biomarker Activity (AID 2283032); settings: primary human bronchial epithelial cells; actives raise or lower the signal
Procedure, shortened: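 Cell-surface HLA-DR ELISA readout at 24 h after dosing in the BE3C primary human lung bronchial epithelial system; gain or loss of signal against DMSO, with parallel sulforhodamine B staining of total protein for overt cytotoxicity.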

[17] = read-out: Interleukin-1 alpha (IL1a), IL1A (gene 3552); test: BSK_BE3C_IL1a: BioMAP Diversity Plus: BE3C Assay for Interleukin-1 alpha (IL1a) Biomarker Activity (AID 2283016); settings: primary human bronchial epithelial cells; actives raise or lower the signal
Procedure, shortened: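 IL-1a measured by ELISA after 24 h treatment of human primary bronchial epithelial cells, with gain or loss of signal fitted versus DMSO. Parallel cultures stained with SRB gauge overt cytotoxicity.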

[18] = read-out: Thrombomodulin, THBD (gene 7056); test: BSK_3C_Thrombomodulin: BioMAP Diversity Plus: 3C Assay for Thrombomodulin Biomarker Activity (AID 2283029); settings: primary human endothelial cells (HUVEC); actives raise or lower the signal
Procedure, shortened: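 ELISA measurement of thrombomodulin on HUVEC surface 24 h after chemical dosing; activity fitted in both directions relative to DMSO vehicle.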

[19] = read-out: Interferon-gamma inducible Protein 10 (IP10), CXCL10 (gene 3627); test: BSK_BE3C_IP10: BioMAP Diversity Plus: BE3C Assay for Interferon-gamma inducible Protein 10 (IP10) Biomarker Activity (AID 2283034); settings: primary human bronchial epithelial cells; actives raise or lower the signal
Procedure, shortened: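 IP-10 quantified by ELISA in human primary bronchial epithelial cell cultures at 24 hours post-dosing. Gain or loss of signal fitted relative to DMSO; parallel SRB staining assessed overt cytotoxicity.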

[20] = read-out: Vascular cell adhesion molecule 1 (VCAM1), VCAM1 (gene 7412); test: BSK_4H_VCAM1: BioMAP Diversity Plus: 4H Assay for Vascular cell adhesion molecule 1 (VCAM1) Biomarker Activity (AID 2283033); settings: primary human endothelial cells (HUVEC); actives raise or lower the signal;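 further: cell-surface VCAM-1 protein measured by ELISA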
Procedure, shortened: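 VCAM-1 ELISA read 24 h after chemical dosing of HUVEC in the BioMAP 4H system, with gain or loss of signal fitted relative to DMSO. Parallel SRB staining (560 nm) checked overt cytotoxicity.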

Sequence of E-selectin (Homo sapiens) (P16581 whole entry, looked up): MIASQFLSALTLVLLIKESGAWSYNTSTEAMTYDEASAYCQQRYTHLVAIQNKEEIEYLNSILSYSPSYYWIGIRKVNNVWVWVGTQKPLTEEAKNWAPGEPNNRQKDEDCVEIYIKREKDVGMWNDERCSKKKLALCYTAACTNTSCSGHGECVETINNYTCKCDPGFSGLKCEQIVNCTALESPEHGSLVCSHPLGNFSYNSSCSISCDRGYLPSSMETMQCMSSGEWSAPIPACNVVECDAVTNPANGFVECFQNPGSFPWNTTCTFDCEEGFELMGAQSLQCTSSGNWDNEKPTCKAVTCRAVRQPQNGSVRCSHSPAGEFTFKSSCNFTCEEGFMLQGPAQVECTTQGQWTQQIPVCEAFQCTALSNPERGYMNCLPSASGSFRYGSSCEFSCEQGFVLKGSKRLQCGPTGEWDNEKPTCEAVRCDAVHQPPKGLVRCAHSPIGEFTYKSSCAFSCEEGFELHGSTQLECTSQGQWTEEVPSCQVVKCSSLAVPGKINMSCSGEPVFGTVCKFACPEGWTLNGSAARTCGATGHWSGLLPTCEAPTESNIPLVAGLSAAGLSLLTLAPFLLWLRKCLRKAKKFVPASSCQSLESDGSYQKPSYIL
Sequence of human Vitamin D Receptor (VDR), VDR (gene 7421) (P11473 whole entry, looked up, the tested form may be a part): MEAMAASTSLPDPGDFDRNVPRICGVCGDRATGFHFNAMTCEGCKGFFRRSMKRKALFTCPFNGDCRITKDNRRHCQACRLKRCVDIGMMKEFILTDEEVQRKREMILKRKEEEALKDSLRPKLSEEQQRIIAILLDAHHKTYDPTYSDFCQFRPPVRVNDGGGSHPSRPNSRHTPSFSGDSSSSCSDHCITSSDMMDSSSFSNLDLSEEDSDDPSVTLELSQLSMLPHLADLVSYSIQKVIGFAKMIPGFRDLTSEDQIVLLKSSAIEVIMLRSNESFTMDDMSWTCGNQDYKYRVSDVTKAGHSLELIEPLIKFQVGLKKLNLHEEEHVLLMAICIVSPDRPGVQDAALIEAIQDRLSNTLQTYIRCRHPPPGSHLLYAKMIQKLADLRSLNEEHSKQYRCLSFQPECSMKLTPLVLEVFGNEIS

For `O=C1C2(Cl)C3(Cl)C4(Cl)C(Cl)(Cl)C5(Cl)C3(Cl)C1(Cl)C5(Cl)C24Cl` (centres undefined), the AC50 [1] was 11.7 µM (active), the AC50 [2] was 9.53 µM (active) and the AC50 [3] was 8.77 µM (active). The AC50 [4] was 8.22 µM (active), the AC50 [5] was 22.3 µM (active) and the AC50 [6] was 11.4 µM (active). The outcome [7] was “inactive”, the AC50 [8] was 5.96 µM (active) and the AC50 [9] was 10.4 µM (active). The AC50 [10] was 5.21 µM (active), the AC50 [11] was 10.9 µM (active) and the AC50 [12] was 6.58 µM (active). For the same compound, the AC50 [13] was 5.75 µM (active), the AC50 [14] was 9.73 µM (active) and the AC50 [15] was 5.18 µM (active). For the same compound, the AC50 [16] was 7.65 µM (active).

For `CCOP(=S)(OCC)SCSP(=S)(OCC)OCC`, the outcome [1] was “inactive”, the outcome [17] was “inactive” and the outcome [2] was “inactive”. The outcome [3] was “inactive”, the outcome [4] was “inactive” and the outcome [5] was “inactive”. For the same compound, the outcome [6] was “inactive”, the outcome [8] was “inactive” and the outcome [9] was “inactive”. For the same compound, the outcome [11] was “inactive”, the outcome [12] was “inactive” and the outcome [13] was “inactive”. The outcome [14] was “inactive”, the outcome [15] was “inactive” and the outcome [16] was “inactive”.

With `C[C@@H]1C[C@@H]([C@H](O)CC2CC(=O)NC(=O)C2)C(=O)[C@@H](C)C1` the AC50 [1] was 2.4 µM (active), the AC50 [17] was 10.7 µM (active) and the AC50 [2] was 8.41 µM (active). For the same compound, the AC50 [4] was 3.85 µM (active), the AC50 [5] was 6.06 µM (active) and the AC50 [6] was 20.1 µM (active). For the same compound, the AC50 [8] was 4.82 µM (active), the AC50 [9] was 2.51 µM (active) and the AC50 [10] was 9.24 µM (active). The AC50 [11] was 3.9 µM (active), the AC50 [12] was 7.08 µM (active) and the outcome [13] was “inactive”. The outcome [18] was “inactive”, the AC50 [15] was 8.73 µM (active) and the AC50 [16] was 4.95 µM (active). For the same compound, the AC50 [19] was 8.61 µM (active).

With `ClC1(Cl)C2(Cl)C3(Cl)C4(Cl)C(Cl)(Cl)C5(Cl)C3(Cl)C1(Cl)C5(Cl)C24Cl` (centres undefined) the outcome [1] was “inactive”, the outcome [17] was “inactive” and the outcome [2] was “inactive”. The outcome [3] was “inactive”, the outcome [4] was “inactive” and the outcome [5] was “inactive”. For the same compound, the outcome [6] was “inactive”, the outcome [7] was “inactive” and the outcome [8] was “inactive”. The outcome [9] was “inactive”, the outcome [11] was “inactive” and the outcome [12] was “inactive”. For the same compound, the outcome [13] was “inactive”, the outcome [14] was “inactive” and the outcome [15] was “inactive”. The outcome [16] was “inactive” and the outcome [20] was “inactive”.

For `NC(=O)O`, the outcome [1] was “inactive”, the outcome [2] was “inactive” and the outcome [3] was “inactive”. The outcome [4] was “inactive”, the outcome [5] was “inactive” and the outcome [6] was “inactive”. The outcome [7] was “inactive”, the outcome [8] was “inactive” and the outcome [9] was “inactive”. The outcome [10] was “inactive”, the outcome [11] was “inactive” and the outcome [12] was “inactive”. The outcome [13] was “inactive”, the outcome [14] was “inactive” and the outcome [15] was “inactive”. The outcome [16] was “inactive” and the outcome [19] was “inactive”.

With `O=[N+]([O-])c1ccc2c3c(cccc13)CC2` the outcome [1] was “inactive”, the outcome [17] was “inactive” and the outcome [2] was “inactive”. For the same compound, the AC50 [4] was 13.7 µM (active), the outcome [5] was “inactive” and the outcome [6] was “inactive”. For the same compound, the outcome [7] was “inactive”, the AC50 [8] was 20 µM (active) and the outcome [9] was “inactive”. For the same compound, the AC50 [10] was 8.8 µM (active), the outcome [11] was “inactive” and the outcome [12] was “inactive”. For the same compound, the outcome [13] was “inactive”, the outcome [14] was “inactive” and the outcome [15] was “inactive”. For the same compound, the outcome [16] was “inactive” and the outcome [20] was “inactive”.

In the case of `CC12CC1(C)C(=O)N(c1cc(Cl)cc(Cl)c1)C2=O` (centres undefined), the outcome [1] is reported as “inactive”, the outcome [17] is reported as “inactive” and the outcome [2] is reported as “inactive”. The outcome [4] was “inactive”, the outcome [5] was “inactive” and the outcome [6] was “inactive”. The outcome [7] was “inactive”, the outcome [8] was “inactive” and the outcome [9] was “inactive”. The outcome [10] was “inactive”, the outcome [11] was “inactive” and the outcome [12] was “inactive”. For the same compound, the outcome [13] was “inactive”, the outcome [15] was “inactive” and the outcome [16] was “inactive”. The outcome [19] was “inactive”.
